Experimental data published in PubChem BioAssay AID1159580 (chemical genetic matrix, 2015).
About 2,000 (36%) of roughly 5,500 compounds were called active. Another 18% or so got no clear call; they are omitted. Cut-off read from the data, not from the text of the source: active = normalized growth mostly below about 0.91 (no sharp cut-off); inconclusive = no clear call, values can overlap the other calls; inactive = mostly above about 0.92. This is one part of the list.

Experiment: chemical genetic growth profiling, strain panel (AID 1159580);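 note: tested at 20 µM; growth read once vehicle control cultures reached saturation at 30 °C; 1 = growth at the plate median or of vehicle wells; lower values mean less growth of the strain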
Settings: S. cerevisiae deletion strains, growth OD

Measured: normalized growth

O=c1ccc2ccc(O)cc2o1
inactive: locus YAL021C, strain ccr4, stronger effect = lower value 1.05 | locus YAL026C, strain drs2, stronger effect = lower value 0.984 | locus YAL030W, strain snc1, stronger effect = lower value 0.999 | locus YBL061C, strain skt5, stronger effect = lower value 0.991 | locus YBR009C, strain hhf1, stronger effect = lower value 1.01 | locus YBR023C, strain chs3, stronger effect = lower value 1.01 | locus YBR171W, strain sec66, stronger effect = lower value 0.987 | locus YBR231C, strain swc5, stronger effect = lower value 0.976 | locus YBR279W, strain paf1, stronger effect = lower value 1.01 | locus YCL011C, strain gbp2, stronger effect = lower value 1.01 | locus YCL016C, strain dcc1, stronger effect = lower value 1.02 | locus YCL069W, strain vba3, stronger effect = lower value 0.996 | locus YCR088W, strain abp1, stronger effect = lower value 0.996 | locus YDL005C, strain med2, stronger effect = lower value 0.981 | locus YDL040C, strain nat1, stronger effect = lower value 0.988 | locus YDR001C, strain nth1, stronger effect = lower value 0.988 | locus YDR069C, strain doa4, stronger effect = lower value 0.993 | locus YDR137W, strain rgp1, stronger effect = lower value 1.02 | locus YDR159W, strain sac3, stronger effect = lower value 0.972 | locus YDR195W, strain ref2 0.942 | locus YDR297W, strain sur2, stronger effect = lower value 0.986 | locus YDR334W, strain swr1, stronger effect = lower value 0.985 | locus YDR335W, strain msn5, stronger effect = lower value 1 | locus YDR392W, strain spt3, stronger effect = lower value 0.96 | locus YEL003W, strain gim4, stronger effect = lower value 0.988 | locus YEL037C, strain rad23, stronger effect = lower value 0.985 | locus YEL061C, strain CIN8 (second series), stronger effect = lower value 0.989 | locus YER015W, strain faa2, stronger effect = lower value 1.01 | locus YER016W, strain bim1, stronger effect = lower value 0.996 | locus YER111C, strain swi4, stronger effect = lower value 0.981 | locus YER155C, strain BEM2 (second series), stronger effect = lower value 0.986 | locus YFR010W, strain ubp6, stronger effect = lower value 0.976 | locus YGL167C, strain pmr1, stronger effect = lower value 0.99 | locus YGL173C, strain kem1, stronger effect = lower value 0.988 | locus YGL227W, strain vid30, stronger effect = lower value 0.983 | locus YGL240W, strain doc1, stronger effect = lower value 0.976 | locus YGL253W, strain hxk2, stronger effect = lower value 0.972 | locus YHR013C, strain ard1, stronger effect = lower value 0.997 | locus YHR027C, strain rpn1, stronger effect = lower value 0.981 | locus YHR142W, strain chs7, stronger effect = lower value 1.01 | locus YJL092W, strain hpr5, stronger effect = lower value 0.994 | locus YJL095W, strain BCK1 (second series), stronger effect = lower value 1 | locus YJL115W, strain asf1, stronger effect = lower value 0.985 | locus YJL129C, strain trk1, stronger effect = lower value 0.972 | locus YJL154C, strain vps35, stronger effect = lower value 0.988 | locus YJL164C, strain tpk1, stronger effect = lower value 1.01 | locus YJL166W, strain qcr8, stronger effect = lower value 1 | locus YKL160W, strain elf1, stronger effect = lower value 1.01 | locus YKR026C, strain gcn3, stronger effect = lower value 0.991 | locus YKR091W, strain srl3, stronger effect = lower value 0.992 | locus YLL001W, strain dnm1, stronger effect = lower value 1.01 | locus YLL026W, stronger effect = lower value 1 | locus YLL041C, strain sdh2, stronger effect = lower value 0.992 | locus YLR027C, strain aat2, stronger effect = lower value 1.01 | locus YLR221C, strain rsa3, stronger effect = lower value 0.98 | locus YLR258W, strain gsy2, stronger effect = lower value 1.03 | locus YLR262C, strain YPT6 (second series), stronger effect = lower value 1.01 | locus YLR320W, strain mms22, stronger effect = lower value 0.975 | locus YLR342W, strain FKS1, stronger effect = lower value 1 | locus YLR357W, strain rsc2, stronger effect = lower value 0.996 | locus YLR370C, strain arc18, stronger effect = lower value 1 | locus YLR384C, strain iki3, stronger effect = lower value 0.988 | locus YML120C, strain ndi1, stronger effect = lower value 1.01 | locus YMR058W, strain fet3, stronger effect = lower value 0.99 | locus YMR125W, strain sto1, stronger effect = lower value 1.01 | locus YMR129W, stronger effect = lower value 0.993 | locus YMR205C, strain PFK2, stronger effect = lower value 1.02 | locus YMR231W, strain pep5, stronger effect = lower value 0.982 | locus YNL071W, strain lat1, stronger effect = lower value 1 | locus YNL209W, strain ssb2, stronger effect = lower value 1.01 | locus YNL248C, strain rpa49, stronger effect = lower value 0.999 | locus YNL322C, strain KRE1 (second series), stronger effect = lower value 0.996 | locus YNR049C, strain mso1, stronger effect = lower value 0.979 | locus YOR001W, strain rrp6, stronger effect = lower value 0.931 | locus YOR070C, strain gyp1, stronger effect = lower value 0.999 | locus YOR080W, strain dia2, stronger effect = lower value 0.992 | locus YOR083W, strain WHI5, stronger effect = lower value 1.03 | locus YOR106W, strain vam3, stronger effect = lower value 1.03 | locus YOR265W, strain rbl2, stronger effect = lower value 0.994 | locus YOR270C, strain vph1, stronger effect = lower value 0.985 | locus YOR290C, strain snf2, stronger effect = lower value 1 | locus YPL051W, strain arl3, stronger effect = lower value 0.997 | locus YPL078C, strain atp4, stronger effect = lower value 1.01 | locus YPL106C, strain sse1, stronger effect = lower value 1.03 | locus YPL240C, strain hsp82, stronger effect = lower value 0.998
